Source: PubChem (several laboratories)
Compounds with a hit are over-represented: about 12% of the library has one in this group of screens.
PostGolgi ctrl = growth of the yeast control strain, post-Golgi counter-screen | 5% of 98,000 active | efflux-deficient yeast background strain, growth absorbance A615, 16 h | inhibition, % at 10 µM | AID 738
PostGolgi yeast = growth inhibition of a yeast mutant, post-Golgi transport screen. 0.9% of 98,000 active. post-Golgi transport phenotypic cell assay. inhibition, % at 10 µM. AID 739;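 note: yeast cells grown in 1536-well plates; yeast grown about 18 h at 30C before absorbance read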
hDAT+cocaine = modulates human dopamine transporter uptake under cocaine | Q01959 | LLC-PK1 hDAT cells, [14C]-dopamine uptake with cocaine IC80; actives deviate in either direction | B-score at 10 µM | 1.3% of 110,000 active;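 active = Z score or B-score, a plate-position-corrected score, falls beyond the plate's 99.7% confidence bounds, in either direction; inactive = both scores lie inside the 99.7% bounds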;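 note: scored against the spread of the other compound wells on the same plate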
PLAP act = activates human placental alkaline phosphatase; P05187; purified PLAP enzyme, luminescent substrate read-out; hits give high values; activation fold at 20 µM; 1.2% of 96,000 active; AID 696; in the data active = activation fold above about 2
Target sequence (P05187 whole entry, looked up): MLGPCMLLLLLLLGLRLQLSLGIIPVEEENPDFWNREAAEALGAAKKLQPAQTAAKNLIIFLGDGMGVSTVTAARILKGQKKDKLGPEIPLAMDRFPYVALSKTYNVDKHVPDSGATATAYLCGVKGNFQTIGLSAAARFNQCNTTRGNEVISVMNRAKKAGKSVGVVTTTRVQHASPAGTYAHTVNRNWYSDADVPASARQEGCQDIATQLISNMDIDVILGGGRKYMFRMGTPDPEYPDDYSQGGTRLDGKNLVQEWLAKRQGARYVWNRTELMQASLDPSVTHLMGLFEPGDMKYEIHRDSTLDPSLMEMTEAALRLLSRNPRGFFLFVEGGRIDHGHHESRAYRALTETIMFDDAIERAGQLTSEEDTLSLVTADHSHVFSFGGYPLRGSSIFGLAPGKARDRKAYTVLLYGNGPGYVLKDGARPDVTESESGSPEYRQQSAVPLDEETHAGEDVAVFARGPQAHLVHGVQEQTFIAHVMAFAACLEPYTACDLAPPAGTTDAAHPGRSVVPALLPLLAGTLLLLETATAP
D1 mod = D1 dopamine receptor (human) allosteric modulation; B-score at 10 µM; 5.9% of 58,000 active; HEK293 D1, CRE-luciferase, dopamine EC30 potentiation; actives deviate in either direction; AID 641; P21728;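 active = luminescence count or its row- and column-corrected plate score outside the 99.7% band of the plate's sample wells, on either side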
Cav32 inh = blocks human Cav3.2 T-type calcium channel; Cav3.2-expressing cells, Fluo-4 calcium fluorescence FDSS; hits give low values; B-score at 10 µM; 4% of 100,000 active;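 active = single-dose well whose peak fluorescence ratio is a statistical outlier from its plate by either plate-standardised score or position-corrected B-score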
Active calls of the source: *; x = not tested or not shown. Cut-off read from the data, not from the text of the source, unless noted: active = inhibition above about 30%; inactive = the rest.

SMILES | PostGolgi ctrl | PostGolgi yeast | hDAT+cocaine | PLAP act | D1 mod | Cav32 inh
O=C1CCCC2=C1C(Cc1ccccc1)C1=C(CCCC1=O)O2 | 9 | 1 | 2.4 | 1.1 | -0.52 | 1.4
CC(C)(C)C1CCc2c(sc(N)c2C(N)=O)C1 (stereo not drawn) | -1 | -7 | 0.033 | 1.5 | 1.4 | -0.71
O=C1CC(SCCO)C(=O)N1c1ccc(Oc2ccccc2)cc1 (stereo not drawn) | -8 | -5 | -0.12 | 1.3 | -0.73 | -1.9
CCOC(=O)C(C)c1ccc2cc(OC)ccc2c1 (stereo not drawn) | 2 | -4 | -4.2* | 0.9 | x | -1.7
COc1ccccc1N1CCN(C(=O)c2ccc(CS(=O)(=O)c3ccccc3OC)o2)CC1 | 10 | -3 | -0.33 | 1.7 | -0.39 | 2.4
CCCCCC(=O)OC(CN1CCCCC1)CN1CCCC1=O (stereo not drawn) | -3 | -2 | -0.7 | 1.2 | 0.78 | -0.19
CCc1ccc(N(CC)C(=O)c2ccc3c(Cl)c4c(nc3c2)CCC4)cc1 | x | x | 1 | x | x | -3.2*
O=C(NC1CCCCCCC1)C1CCN(c2nc3ccccc3o2)CC1 | 66* | 5 | 0.16 | 1.7 | -1.5 | -0.14
CN(C(=O)c1cnc(N2CCN(c3ncccn3)CC2)c2ccccc12)c1ccc(Cl)cc1 | 73* | -3 | 0.84 | 1.2 | -0.63 | x
CCC(c1nnc(SCC(=O)Nc2nnc(-c3ccccc3)o2)n1Cc1ccccc1)N(C)C (stereo not drawn) | -2 | 16 | 1.2 | 1.6 | 1.1 | 0.9
O=C(Nc1ccc(Oc2ccccc2)cc1)c1cnc2n(c1=O)CCS2 | 0 | -6 | -0.15 | 0.9 | -1.6 | x
Cc1nc(C)n(C(C)CC(=O)O)n1 (stereo not drawn) | 3 | 1 | -1 | x | 0.57 | -0.031
O=C(Cn1ncc2c1-c1ccccc1OC2)Nc1ccc(Cl)cn1 | 2 | 0 | 0.086 | 1 | 2.6 | -0.9
COc1ccccc1OCC(O)Cn1c(=N)n(Cc2ccccc2)c2ccccc21 (stereo not drawn) | -2 | -2 | 1.4 | 1.5 | -4.7* | -4.7
COc1ccccc1NC(=O)c1ccc(N)cc1 | 0 | -3 | -0.52 | 0.9 | 0.13 | -4.2*
CCCCCC/C(C)=C1/SC(=S)NC1=O | 55* | -3 | 0.75 | 1.2 | x | -2.7
O=C(Nc1cccc(Cl)c1)N(Cc1nc2ccccc2c(=O)[nH]1)C1CCCC1 | 25 | 1 | 0.27 | 1.3 | 0.62 | -6*
O=C(CN1CCN(c2ccc(F)cc2)CC1)Nc1nnc(-c2ccccc2)s1 | 3 | 1 | 0.85 | 1.3 | 0.029 | 0.16
O=C(COCC(=O)Nc1cccc(C(F)(F)F)c1)Nc1cccc(C(F)(F)F)c1 | 43* | 3 | -0.16 | 1.2 | x | 0.81
c1ccc(CSc2nnc(-c3c[nH]c4ccccc34)o2)cc1 | 24 | -4 | -1.1 | 1 | 0.68 | -0.03
CCOC(=O)Cn1c(=O)n(Cc2ccco2)c(=O)c2ccc(C(=O)NCCc3ccccc3)cc21 | 12 | -2 | 1.2 | 1.3 | -0.23 | -4.6*
O=C1/C(=C\c2ccco2)SC(=S)N1Cc1ccccc1 | -5 | -1 | 2.2 | 0.8 | x | 0.15
CCOc1ccc(S(=O)(=O)Nc2ccccc2C(=O)Nc2ccccc2N2CCOCC2)cc1 | 34* | 3 | 0.18 | 1.4 | 0.17 | -1.7
Cc1nc(SCC(=O)NCc2ccccc2)c2oc3ccccc3c2n1 | 7 | -2 | 0.051 | 0.8 | x | -0.37
COc1cc(N)c(Cl)cc1NC(=O)c1ccccc1 | 39* | 8 | 0.28 | 0.9 | 0.005 | -0.052
Cc1csc(NC(=O)Cc2coc3cc(C)c(C(C)C)cc23)n1 | 27 | 3 | 1.6 | 0.6 | x | -6.1*
Cc1ccc2c(c1)C1CN(C)CCC1N2C(=O)Nc1ccc(Cl)cc1 (stereo not drawn) | 2 | 20 | 1.5 | 1 | -4.2* | -1.5
COc1ccc(C(=O)/C=C\N2CCOCC2)cc1 | 5 | 5 | -2.7* | 1.2 | -0.33 | 0.25
CC1CCCCC1NC(=O)CSc1nnc(-c2ccccc2)n1N (stereo not drawn) | -8 | 1 | -0.94 | 1.3 | 1.1 | 0.22
